# Several values for one entry are separate records, joined by “and”; a condition that tells them apart may be missing. Equal values may be shown once. Read-outs that look alike come from different tables or passages of the source.
# Key:
# TNIK = conditions: concentration: 1 μM, replicates: in singlicate; n = 1
# TNK1 = conditions: concentration: 1 μM, replicates: in singlicate; n = 1
# TNK2 = conditions: n = 1
# TNNI3K = conditions: n = 1
# TRKA = system: T1, TRKA; conditions: concentration: 1 μM, replicates: in singlicate; n = 1
# T1 construct: gene NTRK1
# TRKB = conditions: n = 1
# TRKC = system: T2, TRKC; conditions: n = 1
# T2 construct: gene NTRK3
# TRPM6 = conditions: n = 1
# TSSK1B = conditions: n = 1
# TSSK3 = conditions: n = 1
# TTK = conditions: concentration: 1 μM, replicates: in singlicate; n = 1
# TXK = conditions: n = 1
# [1] = system: TYK2(JH1domain-catalytic); conditions: n = 1
# [2] = system: TYK2(JH2domain-pseudokinase); conditions: n = 1
# TYRO3 = conditions: n = 1
# ULK1 = conditions: concentration: 1 μM, replicates: in singlicate; n = 1
# ULK2 = conditions: n = 1
# ULK3 = conditions: n = 1
# VEGFR2 = system: T3, VEGFR2; conditions: n = 1
# T3 construct: gene KDR
# VPS34 = system: T4, VPS34; conditions: n = 1
# T4 construct: gene PIK3C3
# [3] = concentration: 1 μM, replicates: in singlicate
# [4] = concentration: 1 μM,replicates: in singlicate, 1 µM
# 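Further: KINOMEscan kinase panel screen.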
smiles,measurement,setting,value
COc1ccc(CNC(=O)NC2CCN(c3ccnc(Nc4cc(OC)c(OC)c(OC)c4)n3)C2)cc1 (stereo not shown) [GSK1379748],%Inh,TNIK,0%
same,%Inh,TNK1,0%
same,%Inh,TNK2; [3],4%
same,%Inh,TNNI3K; [3],10%
same,%Inh,TRKA,73%
same,%Inh,TRKB; [3],23%
same,%Inh,TRKC; [3],40%
same,%Inh,TRPM6; [3],18%
same,%Inh,TSSK1B; [3],0%
same,%Inh,TSSK3; [3],10%
same,%Inh,TTK,0%
same,%Inh,TXK; [3],8%
same,%Inh,[1]; [3],48%
same,%Inh,[2]; [3],31%
same,%Inh,TYRO3; [3],0%
same,%Inh,ULK1,0%
same,%Inh,ULK2; [3],0%
same,%Inh,ULK3; [3],86%
same,%Inh,VEGFR2; [3],4%
same,%Inh,VPS34; [3],7%
Cc1ccccc1-n1cnc2c(N)ncnc21 [SKF-97510],%Inh,TNIK,0%
same,%Inh,TNK1,0%
same,%Inh,TNK2; [3],7%
same,%Inh,TNNI3K; [3],0%
same,%Inh,TRKA,0%
same,%Inh,TRKB; [3],0%
same,%Inh,TRKC; [3],0%
same,%Inh,TRPM6; [3],66%
same,%Inh,TSSK1B; [3],0%
same,%Inh,TSSK3; [3],0%
same,%Inh,TTK,0%
same,%Inh,TXK; [3],0%
same,%Inh,[1]; [3],0%
same,%Inh,[2]; [3],0%
same,%Inh,TYRO3; [3],25%
same,%Inh,ULK1,0%
same,%Inh,ULK2; [3],0%
same,%Inh,ULK3; [3],0%
same,%Inh,VEGFR2; [3],0%
same,%Inh,VPS34; [3],0%
Cc1c(Cn2ccn3c(=O)cc(N4CCOCC4)nc23)cccc1C(F)(F)F [GSK2289044],%Inh,TNIK,3%
same,%Inh,TNK1,0%
same,%Inh,TNK2; [3],6%
same,%Inh,TNNI3K; [3],2%
same,%Inh,TRKA,1%
same,%Inh,TRKB; [3],0%
same,%Inh,TRKC; [3],0%
same,%Inh,TRPM6; [3],12%
same,%Inh,TSSK1B; [3],12%
same,%Inh,TSSK3; [3],6%
same,%Inh,TTK,1%
same,%Inh,TXK; [3],0%
same,%Inh,[1]; [3],0%
same,%Inh,[2]; [3],0%
same,%Inh,TYRO3; [3],0%
same,%Inh,ULK1,7%
same,%Inh,ULK2; [3],0%
same,%Inh,ULK3; [3],0%
same,%Inh,VEGFR2; [3],1%
same,%Inh,VPS34; [3],95.1%
Cl.c1ccc(-c2n[nH]cc2-c2ccnc(-c3ccc(CN4CCOCC4)cc3)c2)nc1 [GW776245],%Inh,TNIK,30%
same,%Inh,TNK1,42%
same,%Inh,TNK2; [3],0%
same,%Inh,TNNI3K; [3],0%
same,%Inh,TRKA,0%
same,%Inh,TRKB; [3],0%
same,%Inh,TRKC; [3],0%
same,%Inh,TRPM6; [3],0%
same,%Inh,TSSK1B; [3],0%
same,%Inh,TSSK3; [3],0%
same,%Inh,TTK,31%
same,%Inh,TXK; [3],7%
same,%Inh,[1]; [3],0%
same,%Inh,[2]; [3],0%
same,%Inh,TYRO3; [3],0%
same,%Inh,ULK1,0%
same,%Inh,ULK2; [3],0%
same,%Inh,ULK3; [3],20%
same,%Inh,VEGFR2; [3],0%
same,%Inh,VPS34; [3],0%
C[C@@H]1CCCCN1c1cc(-c2ccc3c(N)n[nH]c3c2)nc(N)n1 [GSK2258759],%Inh,TNIK,0%
same,%Inh,TNK1,0%
same,%Inh,TNK2; [3],18%
same,%Inh,TNNI3K; [3],0%
same,%Inh,TRKA,0%
same,%Inh,TRKB; [3],0%
same,%Inh,TRKC; [3],0%
same,%Inh,TRPM6; [3],16%
same,%Inh,TSSK1B; [3],0%
same,%Inh,TSSK3; [3],2%
same,%Inh,TTK,0%
same,%Inh,TXK; [3],0%
same,%Inh,[1]; [3],0%
same,%Inh,[2]; [3],3%
same,%Inh,TYRO3; [3],0%
same,%Inh,ULK1,0%
same,%Inh,ULK2; [3],0%
same,%Inh,ULK3; [3],0%
same,%Inh,VEGFR2; [3],0%
same,%Inh,VPS34; [3],0%
CCCc1ccc(S(=O)(=O)NC2CCN(c3ccnc(Nc4ccc(F)cc4)n3)C2)cc1 (stereo not shown) [GSK1379715],%Inh,TNIK,0%
same,%Inh,TNK1,0%
same,%Inh,TNK2; [3],26%
same,%Inh,TNNI3K; [3],13%
same,%Inh,TRKA,0%
same,%Inh,TRKB; [3],0%
same,%Inh,TRKC; [3],28%
same,%Inh,TRPM6; [3],0%
same,%Inh,TSSK1B; [3],100%
same,%Inh,TSSK3; [3],15%
same,%Inh,TTK,0%
same,%Inh,TXK; [3],73%
same,%Inh,[1]; [3],26%
same,%Inh,[2]; [3],30%
same,%Inh,TYRO3; [3],0%
same,%Inh,ULK1,16%
same,%Inh,ULK2; [3],0%
same,%Inh,ULK3; [3],4%
same,%Inh,VEGFR2; [3],0%
same,%Inh,VPS34; [3],0%
Cc1ccc(NC(=O)Nc2cc(C(C)(C)C)nn2-c2ccccc2)cc1 [GSK1014915],%Inh,TNIK,0%
same,%Inh,TNK1,0%
same,%Inh,TNK2; [3],15%
same,%Inh,TNNI3K; [3],21%
same,%Inh,TRKA,0%
same,%Inh,TRKB; [3],28%
same,%Inh,TRKC; [3],26%
same,%Inh,TRPM6; [3],24%
same,%Inh,TSSK1B; [3],2%
same,%Inh,TSSK3; [3],14%
same,%Inh,TTK,4%
same,%Inh,TXK; [3],0%
same,%Inh,[1]; [3],25%
same,%Inh,[2]; [3],4%
same,%Inh,TYRO3; [3],7%
same,%Inh,ULK1,17%
same,%Inh,ULK2; [3],0%
same,%Inh,ULK3; [3],13%
same,%Inh,VEGFR2; [3],6%
same,%Inh,VPS34; [3],0%
CSc1nn2c(=O)cc(N3CCOCC3)nc2n1Cc1cccc(C(F)(F)F)c1C [GSK2363608],%Inh,TNIK,0%
same,%Inh,TNK1,0%
same,%Inh,TNK2; [4],17% and 30%
same,%Inh,TNNI3K; [4],1% and 10%
same,%Inh,TRKA,0%
same,%Inh,TRKB; [4],0% and 3%
same,%Inh,TRKC; [4],0% and 11%
same,%Inh,TRPM6; [4],22% and 0%
same,%Inh,TSSK1B; [4],18% and 77%
same,%Inh,TSSK3; [4],18% and 6%
same,%Inh,TTK,0%
same,%Inh,TXK; [4],10% and 0%
same,%Inh,[1]; [4],51% and 72%
same,%Inh,[2]; [4],16% and 8%
same,%Inh,TYRO3; [4],0% and 18%
same,%Inh,ULK1,15%
same,%Inh,ULK2; [4],5% and 0%
same,%Inh,ULK3; [4],15% and 0%
same,%Inh,VEGFR2; [4],8% and 0%
same,%Inh,VPS34; [4],94.7% and 96.7%
Cc1nnc(-c2ccc3occ(-c4ccc(S(C)=O)cc4)c3c2)[nH]1 (stereo not shown),%Inh,TNIK,5%
same,%Inh,TNK1,0%
same,%Inh,TNK2; [3],0%
same,%Inh,TNNI3K; [3],15%
same,%Inh,TRKA,28%
same,%Inh,TRKB; [3],0%
same,%Inh,TRKC; [3],43%
same,%Inh,TRPM6; [3],1%
same,%Inh,TSSK1B; [3],0%
same,%Inh,TSSK3; [3],2%
same,%Inh,TTK,8%
same,%Inh,TXK; [3],0%
same,%Inh,[1]; [3],8%
same,%Inh,[2]; [3],59%
same,%Inh,TYRO3; [3],0%
same,%Inh,ULK1,4%
same,%Inh,ULK2; [3],23%
same,%Inh,ULK3; [3],14%
same,%Inh,VEGFR2; [3],1%
same,%Inh,VPS34; [3],88%
Cc1ccc(-c2cc(-c3c[nH]nc3-c3ccccn3)ccn2)cc1 [GW684088],%Inh,TNIK,90.2%
same,%Inh,TNK1,19%
same,%Inh,TNK2; [3],12%
same,%Inh,TNNI3K; [3],0%
same,%Inh,TRKA,18%
same,%Inh,TRKB; [3],22%
same,%Inh,TRKC; [3],40%
same,%Inh,TRPM6; [3],0%
same,%Inh,TSSK1B; [3],0%
same,%Inh,TSSK3; [3],10%
same,%Inh,TTK,0%
same,%Inh,TXK; [3],0%
same,%Inh,[1]; [3],18%
same,%Inh,[2]; [3],22%
same,%Inh,TYRO3; [3],0%
same,%Inh,ULK1,0%
same,%Inh,ULK2; [3],0%
same,%Inh,ULK3; [3],3%
same,%Inh,VEGFR2; [3],22%
same,%Inh,VPS34; [3],0%
O=S(=O)(c1ccc(-c2ccnc3[nH]ccc23)cc1)N1CCCC1 [GSK846226],%Inh,TNIK,0%
same,%Inh,TNK1,0%
same,%Inh,TNK2; [3],9%
same,%Inh,TNNI3K; [3],3%
same,%Inh,TRKA,69%
same,%Inh,TRKB; [3],0%
same,%Inh,TRKC; [3],0%
same,%Inh,TRPM6; [3],26%
same,%Inh,TSSK1B; [3],10%
same,%Inh,TSSK3; [3],18%
same,%Inh,TTK,20%
same,%Inh,TXK; [3],9%
same,%Inh,[1]; [3],62%
same,%Inh,[2]; [3],20%
same,%Inh,TYRO3; [3],0%
same,%Inh,ULK1,19%
same,%Inh,ULK2; [3],0%
same,%Inh,ULK3; [3],27%
same,%Inh,VEGFR2; [3],15%
same,%Inh,VPS34; [3],46%

# Source: PMC5540273 (PLoS ONE, 2017)
